# ± gives the standard deviation of the averaged measurements.
# System: Caenorhabditis elegans N2 infected with Nematocida parisii ERTm1
# Test: progeny production relative to DMSO uninfected control; higher = more progeny despite microsporidia infection (inhibition of infection with low host toxicity)
# Conditions: infection time 6 days
# Outline: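 Bleach-synchronised wild-type C. elegans L1 larvae (100 per well) were placed in 96-well plates with K-medium, E. coli OP50 and 15,000 N. parisii spores/μL, with compound pinned to 100 μM or 40 μM in 1% DMSO. Plates were shaken at 21°C for 6 days; worms were then Rose Bengal-stained, flatbed-scanned and counted with WorMachine, each compound and dose tested three times. Progeny production is given as a percentage of the spore-free vehicle control, averaged across replicates.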
Compound,progeny production (40 µM) [%],progeny production (100 µM) [%]
CCOc1noc2cc(OCCC3CCN(c4ccc(C)nn4)CC3)ccc12,4.43 ± 1.4,17.1 ± 11
Cc1cc(-c2ccccc2)c(C(=O)C(=O)Nc2ccc(N3CCN(c4ncc(F)cn4)CC3)cc2)n1C,2.94 ± 0.74,–
c1cnc(NCc2ccc(CNc3ncccn3)cc2)nc1,3.1 ± 0.72,9.59 ± 5.8
N=C(N)NCCCCC(=O)Nc1cc(C(F)(F)F)cc(NC(=O)c2cc(C(=O)Nc3cc(C(F)(F)F)cc(NC(=O)CCCCNC(=N)N)c3O[C@@H]3CCNC3)ncn2)c1O[C@@H]1CCNC1,7.1 ± 7.2,3.98 ± 2.8
CCCCSc1nc(N)c2[nH]c(=O)c(=O)n(Cc3ccccc3)c2n1,4.52 ± 1.9,20.2 ± 11
Clc1cc(Cl)c2c(c1)CCc1ccccc1C2n1ccnc1 (stereo unspecified),7.16 ± 0.49,–
Nc1nc(C(F)(F)F)cc2c1[nH]c(=O)n2Cc1ccccc1,2.69 ± 0.61,17.2 ± 1.5
Clc1cccc(-c2nnc(-c3ccccc3)o2)c1,1.33 ± 1.1,4.24 ± 2.4
CCc1nc2ccc(Cl)cn2c1C(=O)NCc1ccc(N2CCC(c3ccc(OC(F)(F)F)cc3)CC2)cc1,4.78 ± 2.6,6.24 ± 4.5
O=C(O)/C=C/C=C/c1cccc(Oc2cc(Cl)cc(Cl)c2)c1,7.69 ± 2.2,13 ± 7.6
CCCCc1ccc(-c2nc(C)c(C(=O)OC)s2)cc1,4.25 ± 0.74,12.2 ± 3.7
C=C(C)[C@@H]1CC[C@]2(C(=O)O)CC[C@]3(C)[C@H](CC[C@@H]4[C@@]5(C)CC[C@H](O)C(C)(C)[C@@H]5CC[C@]43C)[C@@H]12,6.56 ± 0.21,9.57 ± 2
O=S(=O)(NCB(O)O)c1cc2c(Cl)ccc(Cl)c2s1,4.07 ± 0.53,15.8 ± 20
O=C(Nc1[nH]c(=O)ncc1F)c1ccccc1,4.09 ± 0.71,23.8 ± 20
O=C(/C(=C/c1ccc(Cl)cc1Cl)n1ccnc1)c1ccc(Cl)cc1,24.5 ± 2.2,89.8 ± 17
O=C(N[C@H](Cc1cccc2ccccc12)C(=O)NCCc1c[nH]cn1)C1Cc2ccccc2C1,7.87 ± 3.1,17.2 ± 4.5
O=C(Nc1ccc(-c2ccccc2)cc1)C1=C(O)C(Cc2ccccc2)OC1=O (stereo unspecified),5.44 ± 3.9,6.02 ± 4.2
O=C(NCc1ccccc1Cl)c1cnc2ccccc2n1,6.81 ± 1,12.1 ± 12
COc1cc2c(O)c3c(c(-c4ccc5c(c4)OCO5)c2cc1OC)C(=O)OC3,4.37 ± 1.7,3.64 ± 3.2
CC(C)N(c1cc(-c2ccccc2)sc1C(=O)O)C(=O)[C@H]1CC[C@H](C)CC1,4.15 ± 1.8,12.2 ± 7.8
CC[C@H]1OC(=O)[C@H](C)[C@@H](O[C@H]2C[C@@](C)(OC)[C@@H](O)[C@H](C)O2)[C@H](C)[C@@H](O[C@@H]2O[C@H](C)C[C@H](N(C)C)[C@H]2O)[C@](C)(O)C[C@@H](C)C(=O)[C@H](C)[C@@H](O)[C@]1(C)O,3.49 ± 0.53,–

Compound,progeny production (40 µM) [%],progeny production (100 µM) [%]
C=CCN(C(=O)OCc1ccc([N+](=O)[O-])cc1)C1CCN(CC[C@](C)(CN(C)S(=O)(=O)c2ccccc2)c2ccccc2)CC1,3.88 ± 1.4,5.72 ± 2.3
CCC[C@H](NC(=O)[C@@H]1[C@H]2CCC[C@H]2CN1C(=O)[C@@H](NC(=O)[C@@H](NC(=O)c1cnccn1)C1CCCCC1)C(C)(C)C)C(=O)C(=O)NC1CC1,9.24 ± 1.8,10.3 ± 1.3
CC1CCc2c(N3CCC(O)CC3)c(F)cc3c(=O)c(C(=O)O)cn1c23 (stereo unspecified),8.47 ± 4.4,11 ± 2.9
COc1cc(C)c2c(Oc3cccc(C(F)(F)F)c3)c(OC)cc(NC(C)CCCN)c2n1 (stereo unspecified),4.23 ± 1,–
COc1cc(NCc2ccc3nc(N)nc(N)c3c2C)cc(OC)c1OC,2.11 ± 0.79,–
O=[N+]([O-])c1ccc2c(CCc3c[nH]c4ccccc34)c[nH]c2c1,8.93 ± 1.7,35.7 ± 12
CC(C)(C)NC(=O)[C@@H]1CN(Cc2cnc3occc3c2)CCN1C[C@@H](O)C[C@@H](Cc1ccccc1)C(=O)N[C@H]1c2ccccc2C[C@H]1O,8.87 ± 0.17,8.42 ± 0.9
CC[C@@]1(O)C(=O)OCc2c1cc1n(c2=O)Cc2cc3c([N+](=O)[O-])cccc3nc2-1,5.77 ± 1.9,8.29 ± 3.3
Cc1cc(NS(=O)(=O)c2ccc(-c3ccc(F)cc3F)cc2)no1,4.39 ± 1.9,–
Cc1onc(-c2ccccc2)c1-c1ccc(S(N)(=O)=O)cc1,3.75 ± 1.8,7.71 ± 5.3
O=C(c1ccc(F)cc1)N1CCN2C(=O)c3ccccc3C12c1ccccc1 (stereo unspecified),2.5 ± 1.4,7.13 ± 5
COc1ccc2sc3c(c2c1)NC(C)CNC3=O (stereo unspecified),7.35 ± 2.7,29.9 ± 22
N#Cc1c(F)c(Cl)c(NCc2ccccc2)c(C#N)c1F,32.6 ± 17,15 ± 3.8
O=C(CP(=O)(O)O)NCCc1cccc(Oc2ccccc2)c1,4.04 ± 0.94,–
Fc1ccc(-n2cc(Cn3c(-c4cccc(F)c4)nc4ccccc43)nn2)cc1,3.69 ± 0.39,–
Cc1cc(CCCOc2c(C)cc(-c3noc(C(F)(F)F)n3)cc2C)on1,1.93 ± 0.29,15.4 ± 3.2
O=C(O)c1sccc1S(=O)(=O)n1ccc2cc(Br)ccc21,5.86 ± 1.6,8.33 ± 1.2
CC(C)(C)c1cccc(-c2nc3cc(C(=N)N)ccc3[nH]2)c1O,2.13 ± 0.25,20.4 ± 23
CCCCC(CC)CNC(=N)NC(=N)NCCCCCCNC(=N)NC(=N)NCC(CC)CCCC (stereo unspecified),5.25 ± 0.29,24.3 ± 32
O=C(O)c1cc(-c2ccc(Br)cc2)nc2ccc(Cl)cc12,4.63 ± 0.086,11.3 ± 3.5
Nc1nc(-c2ccccc2)nc2[nH]nc(Nc3ccc(C(F)(F)F)cc3)c12,7.69 ± 2.2,29.5 ± 27

Compound,progeny production (40 µM) [%],progeny production (100 µM) [%]
C[C@@H]1O[C@@H]1P(=O)(O)O,4.36 ± 0.35,15.3 ± 13
Cc1cc(Nc2ccc(F)cc2)nc(SCc2nc3ccccc3[nH]2)n1,3.08 ± 0.71,16.7 ± 14
FC(F)(F)Oc1ccc(Nc2ccc3cccc(Cl)c3n2)cc1,6.88 ± 1.5,11.1 ± 7.2
COc1ccc(CNC(=O)C(NS(=O)(=O)c2ccc3nc(C)sc3c2)C(C)C)cc1 (stereo unspecified),4.14 ± 1.6,6.87 ± 4
Cc1nc(Nc2ccc(F)cc2)nc(N2CCc3ccccc3C2C)c1C (stereo unspecified),2.7 ± 0.53,20.9 ± 25
Fc1ccc(-c2nc(-c3c[nH]c4ccc(Br)cc34)[nH]c2-c2ccc(F)cc2)cc1,3.87 ± 1.5,6.81 ± 2.8
O=C(/C=C/n1cnc(-c2cc(C(F)(F)F)cc(C(F)(F)F)c2)n1)NNc1cnccn1,7.43 ± 4,14.1 ± 2.6
CS(=O)(=O)c1ccc(Oc2ccc(Cl)cc2)cc1,2.98 ± 0.48,13.1 ± 9.1
CCc1nc2ccccn2c1C(=O)NCc1ccccc1,6.11 ± 1.7,12.8 ± 11
NCC(=O)Nc1ccc(-n2nc(C(F)(F)F)cc2-c2ccc3c(ccc4ccccc43)c2)cc1,4.52 ± 2.6,11.9 ± 7
O=C(Nc1ccccc1C(=O)O)c1cccc(Oc2ccccc2)c1,3.52 ± 1.3,16.2 ± 14
CCC(CC)[C@H](NC(C)=O)[C@@H]1[C@H](O)[C@@H](C(=O)O)C[C@H]1NC(=N)N,6.29 ± 2.5,7.52 ± 7.1
CCC(C)n1ncn(-c2ccc(N3CCN(c4ccc(OCC5COC(Cn6cncn6)(c6ccc(Cl)cc6Cl)O5)cc4)CC3)cc2)c1=O (stereo unspecified),4.85 ± 1.2,22.8 ± 5.2
CCc1nc(N)nc(N)c1C#CCc1ccccc1,8.69 ± 6,15.6 ± 5
COc1ccc(C2=CC(c3c(F)cccc3Cl)n3ncnc3N2)cc1 (stereo unspecified),3.01 ± 1.9,8.48 ± 5.9
NNC(=O)c1ccncc1,12.3 ± 5.7,14.7 ± 5.8
O=C(O)c1ccccc1Sc1ncnc2sc3c(c12)CCC3,3.94 ± 1.7,25.2 ± 16
COCCn1cnc2c(O)nc(Nc3ccccc3)nc21,8.43 ± 4.5,17.6 ± 6.1
COc1cc(Cc2cnc(N)nc2N)cc(OC)c1OC,1.91 ± 0.77,16.3 ± 11
O=S(=O)(Nc1ccc(-n2cccc2)cc1)c1ccc(Cl)c(Cl)c1,6.12 ± 3.2,35.7 ± 29
CCC[C@@H]1C[C@@H](C(=O)N[C@@H]([C@H]2O[C@H](SC)[C@H](O)[C@@H](O)[C@H]2O)[C@H](C)Cl)N(C)C1,6.74 ± 4.3,7.36 ± 5.1

Compound,progeny production (40 µM) [%],progeny production (100 µM) [%]
Cc1nc(-c2ccc(C3N(C)c4ccc(F)cc4C(=O)N3c3ccccc3)s2)cs1 (stereo unspecified),3.69 ± 1.5,6.47 ± 4.9
NCCCc1ccccc1C(=O)Nc1ncc([N+](=O)O)s1,3.03 ± 1.9,25.2 ± 31
CCOc1ccc(C(=O)NCCc2ccccc2)cc1,6.06 ± 3.1,6.07 ± 3
Clc1ccc(COC(Cn2ccnc2)c2ccc(Cl)cc2Cl)c(Cl)c1 (stereo unspecified),4.89 ± 1.7,8.86 ± 1.6
CC(C)c1cc2c(cc1S(=O)(=O)O)[C@@]1(C)CCC[C@@](C)(C(=O)O)[C@@H]1CC2,8.72 ± 4.5,4.55 ± 3
Fc1ccc2c(/C=C/c3cccnc3)c[nH]c2c1,3.47 ± 0.88,19.9 ± 9
Cc1cc(O)c2c(c1)C(=O)c1c(I)c(O)c(I)c(O)c1C2=O,8.9 ± 5.8,25.1 ± 5.2
CC(=N)N1CC[C@H](SC2=C(C(=O)O)N3C(=O)[C@@H]([C@@H](C)O)[C@H]3C2)C1,4.18 ± 0.82,11.1 ± 7.9
O=C(c1ccccc1)N1CCN(c2ccccc2NC(=O)C(Cl)(Cl)Cl)CC1,13 ± 10,12.7 ± 8.6
Nc1cc(N)c2nc(-c3ccccc3)c(Nc3ccc(F)cc3)nc2c1,4.57 ± 1.7,23.5 ± 17
c1ccc(Cn2c(-c3ccccn3)nc3ccccc32)cc1,3.12 ± 1.9,4.55 ± 2.1
Cc1ncc([N+](=O)[O-])n1CC(C)O (stereo unspecified),7.4 ± 3.9,7.52 ± 8.6
CC[C@@]1(O)C(=O)OCc2c1cc1n(c2=O)Cc2cc3c(CN(C)C)c(O)ccc3nc2-1,7.48 ± 1.6,10 ± 2.5
CC(C)/N=c1\cc2n(-c3ccc(Cl)cc3)c3ccccc3nc-2cc1Nc1ccc(Cl)cc1,5.08 ± 1.9,9.5 ± 7.2
CC[C@H](NC(=O)[C@H](C)NC)C(=O)N1C[C@@H](O)C[C@H]1Cc1c(-c2[nH]c3cc(F)ccc3c2C[C@@H]2C[C@H](O)CN2C(=O)[C@H](CC)NC(=O)[C@H](C)NC)[nH]c2cc(F)ccc12,6.99 ± 3.1,17.7 ± 7.7
Cc1ccc(NC(=O)c2ccc(CN3CCN(C)CC3)cc2)cc1Nc1nccc(-c2cccnc2)n1,5.07 ± 2.9,9.12 ± 3.8
CCOC(=O)N[C@@H]1CC[C@@H]2[C@@H](C1)C[C@H]1C(=O)O[C@H](C)[C@H]1[C@H]2/C=C/c1ccc(-c2cccc(F)c2)cn1,4.47 ± 3.1,9.38 ± 3.8
CCCCCCC1c2ccc(O)cc2Oc2cc(O)ccc21,4.98 ± 1.8,29.9 ± 30
COc1cc(C(C(=O)NC2CCCCC2)N(C(=O)Cc2c[nH]c3ccccc23)c2ccc(C(C)C)cc2)cc(OC)c1OC (stereo unspecified),5.01 ± 0.57,7.98 ± 2
